Measured values reported in the supplement of paper PMC11732987, “Enantioselective OTUD7B fragment discovery through chemoproteomics screening and high-throughput optimisation” (Communications Chemistry, 2025).

Legend:
Assay in all cases: log2 ratio of Biotin-Ahx-Ub-VS probe labelling (fragment/DMSO); higher = less target engagement (more negative = stronger competition), active = hit call of the paper (q ≤ 0.05, log2 ratio ≤ -1)
Details in all cases: compound concentration: 200 uM; treatment time: 3 h
USP19 = molecular target: T1, USP19 (UniProt O94966)
T1 sequence (whole entry): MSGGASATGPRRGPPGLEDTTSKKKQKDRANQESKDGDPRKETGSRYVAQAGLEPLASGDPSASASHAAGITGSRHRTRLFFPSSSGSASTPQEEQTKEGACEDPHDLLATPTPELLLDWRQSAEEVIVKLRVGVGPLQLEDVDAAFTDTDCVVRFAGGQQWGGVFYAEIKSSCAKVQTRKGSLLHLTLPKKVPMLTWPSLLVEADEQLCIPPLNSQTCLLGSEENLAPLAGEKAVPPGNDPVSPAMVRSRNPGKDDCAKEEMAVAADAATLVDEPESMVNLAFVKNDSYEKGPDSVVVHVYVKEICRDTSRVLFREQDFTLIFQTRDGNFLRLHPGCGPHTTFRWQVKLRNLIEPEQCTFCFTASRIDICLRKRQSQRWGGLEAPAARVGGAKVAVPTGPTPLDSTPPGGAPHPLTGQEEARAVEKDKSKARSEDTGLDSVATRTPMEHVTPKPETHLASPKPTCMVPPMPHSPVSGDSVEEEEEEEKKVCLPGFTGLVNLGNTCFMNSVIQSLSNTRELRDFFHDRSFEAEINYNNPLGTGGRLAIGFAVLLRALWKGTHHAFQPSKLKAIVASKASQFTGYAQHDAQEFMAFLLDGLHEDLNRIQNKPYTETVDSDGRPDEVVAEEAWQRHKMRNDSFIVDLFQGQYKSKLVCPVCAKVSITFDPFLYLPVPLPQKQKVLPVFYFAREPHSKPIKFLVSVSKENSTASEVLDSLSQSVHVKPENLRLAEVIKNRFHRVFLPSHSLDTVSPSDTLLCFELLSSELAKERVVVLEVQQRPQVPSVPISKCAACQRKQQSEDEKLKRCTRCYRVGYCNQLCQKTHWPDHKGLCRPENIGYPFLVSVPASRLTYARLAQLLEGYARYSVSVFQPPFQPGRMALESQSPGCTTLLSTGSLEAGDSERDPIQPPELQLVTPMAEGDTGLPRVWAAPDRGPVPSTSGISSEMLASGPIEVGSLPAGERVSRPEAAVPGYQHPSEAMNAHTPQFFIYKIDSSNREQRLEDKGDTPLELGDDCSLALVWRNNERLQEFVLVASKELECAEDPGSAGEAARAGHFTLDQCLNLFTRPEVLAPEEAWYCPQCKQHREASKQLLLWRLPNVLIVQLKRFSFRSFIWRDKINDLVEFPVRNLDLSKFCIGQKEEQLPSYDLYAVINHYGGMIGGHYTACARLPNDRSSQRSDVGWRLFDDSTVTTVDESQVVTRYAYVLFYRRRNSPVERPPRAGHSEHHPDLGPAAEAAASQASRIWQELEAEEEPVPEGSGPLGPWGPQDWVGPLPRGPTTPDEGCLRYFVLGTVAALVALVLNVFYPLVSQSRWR
Outline: (§1)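 Labelled DUBs from HEK293T lysate were NeutrAvidin-enriched, digested with LysC and trypsin, and run by diaPASEF LC-MS/MS. Before that, each 495 µg sample in Tris/CHAPS/IGEPAL buffer with protease inhibitors was treated in triplicate with fragment at 200 µM or vehicle for 3 h, then with Biotin-Ahx-Ub-VS at 0.5 µM final for 1 h. Values are average log2 ratios of fragment over vehicle by unpaired t-test, based on global-median-normalised Spectronaut label-free quantities from proteins with ≥2 unique peptides.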

USP22 = molecular target: T2, USP22 (UniProt Q9UPT9)
T2 sequence (whole entry): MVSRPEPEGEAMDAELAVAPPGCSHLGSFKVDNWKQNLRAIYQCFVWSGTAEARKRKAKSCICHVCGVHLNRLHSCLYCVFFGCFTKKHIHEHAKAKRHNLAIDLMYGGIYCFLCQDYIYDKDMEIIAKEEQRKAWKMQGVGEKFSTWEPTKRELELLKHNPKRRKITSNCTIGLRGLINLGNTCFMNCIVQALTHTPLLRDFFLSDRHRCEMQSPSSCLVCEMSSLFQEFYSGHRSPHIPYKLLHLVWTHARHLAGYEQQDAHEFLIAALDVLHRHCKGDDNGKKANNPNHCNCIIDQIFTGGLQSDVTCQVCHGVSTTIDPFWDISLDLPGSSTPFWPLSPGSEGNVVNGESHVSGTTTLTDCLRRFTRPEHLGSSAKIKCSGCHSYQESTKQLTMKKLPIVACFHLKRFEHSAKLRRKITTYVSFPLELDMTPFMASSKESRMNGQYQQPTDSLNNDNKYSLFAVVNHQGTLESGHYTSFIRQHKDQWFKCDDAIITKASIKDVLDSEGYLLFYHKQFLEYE
Outline: as §1

USP24 = USP24 (UniProt Q9UPU5)
USP24, sequence (Q9UPU5 whole entry): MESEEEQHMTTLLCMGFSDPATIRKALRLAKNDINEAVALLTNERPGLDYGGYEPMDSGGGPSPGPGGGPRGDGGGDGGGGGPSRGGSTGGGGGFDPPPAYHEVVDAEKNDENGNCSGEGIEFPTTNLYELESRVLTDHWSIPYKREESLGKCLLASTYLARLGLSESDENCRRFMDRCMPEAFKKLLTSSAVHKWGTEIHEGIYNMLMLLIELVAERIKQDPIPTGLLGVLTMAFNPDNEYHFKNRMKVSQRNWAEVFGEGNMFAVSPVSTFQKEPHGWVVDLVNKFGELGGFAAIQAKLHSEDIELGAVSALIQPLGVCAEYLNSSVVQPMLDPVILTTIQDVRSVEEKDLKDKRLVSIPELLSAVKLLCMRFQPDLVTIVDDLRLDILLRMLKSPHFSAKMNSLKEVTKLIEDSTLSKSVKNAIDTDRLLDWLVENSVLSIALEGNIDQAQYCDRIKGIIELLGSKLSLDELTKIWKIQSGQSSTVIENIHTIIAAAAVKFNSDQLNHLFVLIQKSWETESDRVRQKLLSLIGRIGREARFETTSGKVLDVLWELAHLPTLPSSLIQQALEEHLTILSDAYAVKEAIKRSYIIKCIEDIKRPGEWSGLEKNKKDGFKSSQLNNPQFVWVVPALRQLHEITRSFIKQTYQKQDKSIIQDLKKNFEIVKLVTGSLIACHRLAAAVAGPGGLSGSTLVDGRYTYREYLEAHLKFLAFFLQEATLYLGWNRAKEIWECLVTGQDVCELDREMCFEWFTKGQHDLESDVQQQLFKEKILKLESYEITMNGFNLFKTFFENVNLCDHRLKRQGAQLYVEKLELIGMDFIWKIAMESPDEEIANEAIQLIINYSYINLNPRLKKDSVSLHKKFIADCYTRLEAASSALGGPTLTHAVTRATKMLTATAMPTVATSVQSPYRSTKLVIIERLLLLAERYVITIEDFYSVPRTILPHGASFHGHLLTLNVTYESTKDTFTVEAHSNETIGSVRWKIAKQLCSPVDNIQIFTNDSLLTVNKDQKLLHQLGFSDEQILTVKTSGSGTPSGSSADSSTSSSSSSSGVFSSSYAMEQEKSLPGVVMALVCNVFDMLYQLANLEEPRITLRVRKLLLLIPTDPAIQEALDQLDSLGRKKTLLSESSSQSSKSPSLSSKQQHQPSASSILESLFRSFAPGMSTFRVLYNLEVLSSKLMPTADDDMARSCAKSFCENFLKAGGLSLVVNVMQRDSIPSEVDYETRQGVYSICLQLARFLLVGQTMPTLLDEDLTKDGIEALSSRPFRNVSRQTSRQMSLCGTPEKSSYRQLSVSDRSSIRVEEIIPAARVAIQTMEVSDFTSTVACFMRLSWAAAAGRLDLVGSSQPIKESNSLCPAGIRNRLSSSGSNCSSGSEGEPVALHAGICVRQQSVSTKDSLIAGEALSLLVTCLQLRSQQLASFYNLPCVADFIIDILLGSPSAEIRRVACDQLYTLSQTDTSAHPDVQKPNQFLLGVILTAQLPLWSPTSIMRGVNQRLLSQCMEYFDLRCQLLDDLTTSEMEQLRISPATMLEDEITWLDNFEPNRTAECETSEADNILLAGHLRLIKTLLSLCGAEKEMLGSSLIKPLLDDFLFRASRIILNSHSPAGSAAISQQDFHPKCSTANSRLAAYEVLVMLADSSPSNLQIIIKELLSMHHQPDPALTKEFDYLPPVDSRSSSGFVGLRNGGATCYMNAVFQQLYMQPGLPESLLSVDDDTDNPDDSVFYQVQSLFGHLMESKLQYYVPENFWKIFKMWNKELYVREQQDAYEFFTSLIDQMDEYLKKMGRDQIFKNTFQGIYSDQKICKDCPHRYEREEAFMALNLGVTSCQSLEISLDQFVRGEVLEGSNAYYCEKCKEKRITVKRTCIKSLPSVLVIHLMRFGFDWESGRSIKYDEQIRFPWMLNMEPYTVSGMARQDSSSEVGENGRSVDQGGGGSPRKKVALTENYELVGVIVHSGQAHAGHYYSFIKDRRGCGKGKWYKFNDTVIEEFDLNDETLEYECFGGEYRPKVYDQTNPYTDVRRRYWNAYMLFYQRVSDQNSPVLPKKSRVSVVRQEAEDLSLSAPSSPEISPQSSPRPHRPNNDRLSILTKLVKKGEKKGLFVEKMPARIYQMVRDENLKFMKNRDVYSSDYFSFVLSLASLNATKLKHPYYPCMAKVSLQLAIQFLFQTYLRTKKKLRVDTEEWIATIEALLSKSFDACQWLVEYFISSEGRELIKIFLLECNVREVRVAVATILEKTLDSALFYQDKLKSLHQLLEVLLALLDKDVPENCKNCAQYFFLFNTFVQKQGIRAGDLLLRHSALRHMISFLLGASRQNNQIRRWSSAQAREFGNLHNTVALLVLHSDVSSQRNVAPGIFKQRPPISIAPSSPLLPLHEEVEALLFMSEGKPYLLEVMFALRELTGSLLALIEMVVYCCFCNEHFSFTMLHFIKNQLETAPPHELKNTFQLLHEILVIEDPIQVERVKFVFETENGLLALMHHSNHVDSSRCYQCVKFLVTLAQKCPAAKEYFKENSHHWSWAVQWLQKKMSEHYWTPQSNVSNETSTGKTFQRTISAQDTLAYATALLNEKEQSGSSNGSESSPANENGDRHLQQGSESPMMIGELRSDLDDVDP
Outline: as §1

USP25 = molecular target: T3, USP25 (UniProt Q9UHP3)
T3 sequence (whole entry): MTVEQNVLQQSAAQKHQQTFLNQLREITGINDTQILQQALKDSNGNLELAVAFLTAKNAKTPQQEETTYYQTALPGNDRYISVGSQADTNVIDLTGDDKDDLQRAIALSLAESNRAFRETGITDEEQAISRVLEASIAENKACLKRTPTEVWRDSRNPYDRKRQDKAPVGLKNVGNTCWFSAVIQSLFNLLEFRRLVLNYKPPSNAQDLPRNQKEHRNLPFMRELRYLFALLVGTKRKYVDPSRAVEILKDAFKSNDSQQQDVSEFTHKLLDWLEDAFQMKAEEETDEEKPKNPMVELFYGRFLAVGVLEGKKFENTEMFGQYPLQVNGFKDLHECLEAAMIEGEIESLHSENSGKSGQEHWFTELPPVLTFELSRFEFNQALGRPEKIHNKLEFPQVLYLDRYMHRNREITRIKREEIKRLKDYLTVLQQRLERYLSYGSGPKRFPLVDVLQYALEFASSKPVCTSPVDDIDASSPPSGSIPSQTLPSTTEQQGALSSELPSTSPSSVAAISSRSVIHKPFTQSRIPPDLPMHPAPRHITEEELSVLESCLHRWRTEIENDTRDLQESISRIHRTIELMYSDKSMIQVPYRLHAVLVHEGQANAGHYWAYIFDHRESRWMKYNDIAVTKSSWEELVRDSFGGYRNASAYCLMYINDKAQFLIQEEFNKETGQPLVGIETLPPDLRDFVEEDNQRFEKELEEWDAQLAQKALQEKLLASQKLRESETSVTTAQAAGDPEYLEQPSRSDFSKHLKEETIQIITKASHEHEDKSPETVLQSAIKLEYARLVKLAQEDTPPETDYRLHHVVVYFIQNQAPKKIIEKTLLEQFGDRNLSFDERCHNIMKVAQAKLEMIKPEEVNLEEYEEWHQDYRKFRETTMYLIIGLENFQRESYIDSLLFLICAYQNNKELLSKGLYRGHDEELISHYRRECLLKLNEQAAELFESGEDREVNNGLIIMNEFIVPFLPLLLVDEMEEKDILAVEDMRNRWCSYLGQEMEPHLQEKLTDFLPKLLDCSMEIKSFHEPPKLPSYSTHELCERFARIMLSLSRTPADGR
Outline: as §1

USP28 = molecular target: T4, USP28 (UniProt Q96RU2)
T4 sequence (whole entry): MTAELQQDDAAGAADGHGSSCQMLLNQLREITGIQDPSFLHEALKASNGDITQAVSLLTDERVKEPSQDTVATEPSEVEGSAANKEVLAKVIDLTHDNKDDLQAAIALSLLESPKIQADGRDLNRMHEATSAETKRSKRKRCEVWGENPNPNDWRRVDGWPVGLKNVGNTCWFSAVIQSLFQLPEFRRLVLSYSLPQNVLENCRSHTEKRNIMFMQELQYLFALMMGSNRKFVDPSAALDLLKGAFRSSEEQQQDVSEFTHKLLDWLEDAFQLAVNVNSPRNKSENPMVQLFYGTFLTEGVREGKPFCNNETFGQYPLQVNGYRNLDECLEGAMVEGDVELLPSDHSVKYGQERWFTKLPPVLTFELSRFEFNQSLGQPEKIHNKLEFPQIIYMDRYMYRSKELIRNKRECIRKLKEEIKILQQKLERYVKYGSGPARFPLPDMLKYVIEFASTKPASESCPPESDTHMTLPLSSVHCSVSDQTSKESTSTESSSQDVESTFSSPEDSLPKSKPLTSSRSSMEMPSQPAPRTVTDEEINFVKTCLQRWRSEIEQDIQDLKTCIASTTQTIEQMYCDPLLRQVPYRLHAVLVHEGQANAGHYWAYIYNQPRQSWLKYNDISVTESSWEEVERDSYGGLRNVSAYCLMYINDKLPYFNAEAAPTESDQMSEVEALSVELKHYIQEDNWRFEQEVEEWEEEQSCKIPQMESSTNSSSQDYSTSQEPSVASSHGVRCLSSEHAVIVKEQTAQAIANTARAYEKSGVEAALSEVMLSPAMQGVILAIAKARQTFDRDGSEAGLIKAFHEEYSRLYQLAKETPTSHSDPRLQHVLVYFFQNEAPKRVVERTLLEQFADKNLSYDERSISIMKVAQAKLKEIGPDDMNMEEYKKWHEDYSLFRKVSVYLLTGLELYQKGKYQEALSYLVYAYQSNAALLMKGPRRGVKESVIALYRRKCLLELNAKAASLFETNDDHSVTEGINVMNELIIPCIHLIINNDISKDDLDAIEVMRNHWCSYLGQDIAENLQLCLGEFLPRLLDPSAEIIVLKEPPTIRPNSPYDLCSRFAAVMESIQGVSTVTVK
Outline: as §1

Measured: log2 ratio of Biotin-Ahx-Ub-VS probe labelling

O=C(CCl)NCC1(c2ccccc2)CC1
inactive: USP19 -0.058 | USP22 0.0204 | USP24 -0.208 | USP25 -0.366 | USP28 -0.447
